Here are results for eleven compounds from ChEMBL document CHEMBL3988442, “University of Dundee, Small-Polar-MMV Screening Library” (2021).

SMILES strings stand for the structures. For some of these results: Potency and affinity values are given separately.

What all share (parameters): scale not given: direction of the effect not stated beside the values
Assay [1] has as its target Protein translocase subunit SecA (Escherichia coli (strain K12)) (UniProt P10408). Briefly: Assay to Identify E. coli SecA ATPase Inhibitors. The class given is functional. The settings on record: 30 µM.
The target of assay [2] is T1, Ubiquitin-activating enzyme e1, putative (Leishmania donovani (strain BPK282A1)) (UniProt E9BSI1).
T1 sequence (whole entry): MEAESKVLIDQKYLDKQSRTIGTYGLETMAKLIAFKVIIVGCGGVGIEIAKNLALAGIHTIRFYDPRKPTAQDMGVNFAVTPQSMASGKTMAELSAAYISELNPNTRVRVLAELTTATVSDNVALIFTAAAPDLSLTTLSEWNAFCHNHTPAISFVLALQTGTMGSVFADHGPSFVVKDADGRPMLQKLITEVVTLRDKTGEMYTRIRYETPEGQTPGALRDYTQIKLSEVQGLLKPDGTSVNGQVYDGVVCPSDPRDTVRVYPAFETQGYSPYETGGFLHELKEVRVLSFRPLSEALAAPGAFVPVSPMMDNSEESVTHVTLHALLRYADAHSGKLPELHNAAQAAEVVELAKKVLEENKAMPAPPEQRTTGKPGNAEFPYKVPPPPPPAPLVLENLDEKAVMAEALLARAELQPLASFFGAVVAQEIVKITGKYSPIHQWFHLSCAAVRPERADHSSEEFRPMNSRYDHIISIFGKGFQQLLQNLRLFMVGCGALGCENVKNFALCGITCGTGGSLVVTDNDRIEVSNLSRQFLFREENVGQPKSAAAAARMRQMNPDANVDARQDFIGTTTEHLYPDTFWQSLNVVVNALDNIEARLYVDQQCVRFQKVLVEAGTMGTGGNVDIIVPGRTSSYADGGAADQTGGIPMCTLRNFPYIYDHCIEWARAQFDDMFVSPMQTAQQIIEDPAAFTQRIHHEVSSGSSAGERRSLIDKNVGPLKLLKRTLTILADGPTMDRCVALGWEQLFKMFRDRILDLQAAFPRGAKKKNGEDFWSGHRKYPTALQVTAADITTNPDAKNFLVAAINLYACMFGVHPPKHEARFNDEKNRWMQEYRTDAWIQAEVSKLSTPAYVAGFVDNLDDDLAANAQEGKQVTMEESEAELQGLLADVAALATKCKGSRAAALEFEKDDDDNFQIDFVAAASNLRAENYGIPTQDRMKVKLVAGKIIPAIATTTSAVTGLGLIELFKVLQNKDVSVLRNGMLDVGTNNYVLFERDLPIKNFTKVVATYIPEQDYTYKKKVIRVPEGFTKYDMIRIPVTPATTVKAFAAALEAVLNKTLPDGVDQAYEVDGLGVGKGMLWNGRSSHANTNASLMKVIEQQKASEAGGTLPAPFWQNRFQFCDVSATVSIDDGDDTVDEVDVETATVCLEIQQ
Nature of the assay: Leishmania donovani Ubiquitin Activating Enzyme (LdE1). The settings on record: 30 µM. It is filed as functional.

The target of assay [3] is AMP-activated protein kinase, AMPK (Homo sapiens) (UniProt P54646+O43741+P54619+Q9UGJ0+Q9Y478+Q13131+Q9UGI9). Nature of the assay: AMP-dependent Kinase enzyme assay. An in vitro enzyme assay that detects ADP turnover that is directly proportional to AMPK activity. This uses naive AMPK that is activated during the assay with MK-8722. The class given is functional. The settings on record: 30 µM.

Assay [4] has as its target Sialic acid-binding Ig-like lectin 9 (Homo sapiens) (UniProt Q9Y336). Nature of the assay: Hs-Siglec9 ALPHAscreen SOP 20170721. The settings on record: 10 µM.
The next assay has as its system Trypanosoma cruzi. Nature of the assay: Trypanosoma cruzi phosphomannomutase and mannose-1-phosphate guanylyltransferase assay. The settings on record: 10 µM. It is filed as functional.
The target in assay [5] is T2, Arginase-2, mitochondrial (Homo sapiens) (UniProt P78540).
T2 sequence (whole entry): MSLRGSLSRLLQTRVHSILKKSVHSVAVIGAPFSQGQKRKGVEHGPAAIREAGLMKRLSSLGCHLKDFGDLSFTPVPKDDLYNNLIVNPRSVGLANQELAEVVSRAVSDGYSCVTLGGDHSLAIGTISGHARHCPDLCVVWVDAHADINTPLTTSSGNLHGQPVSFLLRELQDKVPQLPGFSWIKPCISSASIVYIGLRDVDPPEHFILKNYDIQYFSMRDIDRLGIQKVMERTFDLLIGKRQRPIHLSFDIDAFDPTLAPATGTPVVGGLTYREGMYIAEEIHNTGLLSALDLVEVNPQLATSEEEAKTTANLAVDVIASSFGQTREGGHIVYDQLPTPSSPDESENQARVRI
Briefly: in vitro enzyme assay to detect the production of urea directly proportional to the activity of Arginase II. Also: in the data most compounds retested in dose-response had high values. It is filed as functional. The settings on record: 33.3 µM.

Assay [6] addresses T3, Proteasome subunit beta (Trypanosoma cruzi) (UniProt O96673).
T3 sequence (whole entry): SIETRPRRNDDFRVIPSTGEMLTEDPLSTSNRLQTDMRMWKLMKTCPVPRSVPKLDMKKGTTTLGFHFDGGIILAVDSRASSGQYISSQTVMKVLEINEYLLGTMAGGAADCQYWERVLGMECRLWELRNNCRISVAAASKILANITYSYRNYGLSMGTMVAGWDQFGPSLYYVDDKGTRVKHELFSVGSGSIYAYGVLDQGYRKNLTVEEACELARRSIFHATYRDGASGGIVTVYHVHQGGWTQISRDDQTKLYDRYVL
Nature of the assay: Trypanosoma cruzi proteasome chymotrypsin-like activity (TcProtChymo) assay. Also: in the data most compounds retested in dose-response had high values. The class given is functional. The settings on record: 9.37 µM.

A further assay is filed under the species Homo sapiens. Nature of the assay: To identify inhibition of the IFN signalling (Jak-Stat) pathway via expression of an eGFP reporter gene under the control of an IFN-stimulated response element (ISRE) containing MxA promoter. It is filed as functional. The settings on record: 30 µM.
The target in assay [7] is T4, Tyrosyl-tRNA synthetase, putative (Trypanosoma cruzi (strain CL Brener)) (UniProt Q4DSP6).
T4 sequence (whole entry): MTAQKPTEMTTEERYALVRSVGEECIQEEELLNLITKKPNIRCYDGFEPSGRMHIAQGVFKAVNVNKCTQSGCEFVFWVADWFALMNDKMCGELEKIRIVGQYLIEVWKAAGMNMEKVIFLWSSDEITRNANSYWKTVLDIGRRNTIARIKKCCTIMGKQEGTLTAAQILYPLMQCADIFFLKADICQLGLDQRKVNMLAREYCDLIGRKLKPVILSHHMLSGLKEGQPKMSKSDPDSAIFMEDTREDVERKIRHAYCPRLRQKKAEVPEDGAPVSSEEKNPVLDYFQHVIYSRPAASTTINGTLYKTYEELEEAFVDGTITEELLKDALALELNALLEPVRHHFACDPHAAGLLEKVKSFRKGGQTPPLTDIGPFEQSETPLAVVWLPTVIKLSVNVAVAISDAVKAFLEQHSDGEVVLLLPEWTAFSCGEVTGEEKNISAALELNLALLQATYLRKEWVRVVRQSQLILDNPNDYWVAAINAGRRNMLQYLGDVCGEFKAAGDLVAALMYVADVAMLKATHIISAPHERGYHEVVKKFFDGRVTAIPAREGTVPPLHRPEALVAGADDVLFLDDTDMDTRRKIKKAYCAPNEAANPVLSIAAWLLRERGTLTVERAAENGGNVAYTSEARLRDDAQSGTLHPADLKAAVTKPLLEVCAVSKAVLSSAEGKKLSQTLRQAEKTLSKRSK
Nature of the assay: Trypanosoma cruzi tyrosyl tRNA synthetase (TcYRS) _High Tyrosine SOP. Also: in the data most compounds retested in dose-response had high values. The class given is functional. The settings on record: 30 µM.

The target in assay [8] is T4, Tyrosyl-tRNA synthetase, putative (Trypanosoma cruzi (strain CL Brener)). Briefly: Trypanosoma cruzi tyrosyl tRNA synthetase (TcYRS) SOP. The settings on record: 30 µM. The class given is functional.
In assay [9] the target is Chromo domain-containing protein 1 (Saccharomyces cerevisiae (strain ATCC 204508 / S288c) (Baker's yeast)) (UniProt P32657). Briefly: ScCHD-1 Enzyme Inhibition Assay. Also: in the data most compounds retested in dose-response had high values. The class given is functional. The settings on record: 30 µM.
Chromo domain-containing protein 1 (Saccharomyces cerevisiae (strain ATCC 204508 / S288c) (Baker's yeast)), sequence (P32657 whole entry, the tested form may be a part): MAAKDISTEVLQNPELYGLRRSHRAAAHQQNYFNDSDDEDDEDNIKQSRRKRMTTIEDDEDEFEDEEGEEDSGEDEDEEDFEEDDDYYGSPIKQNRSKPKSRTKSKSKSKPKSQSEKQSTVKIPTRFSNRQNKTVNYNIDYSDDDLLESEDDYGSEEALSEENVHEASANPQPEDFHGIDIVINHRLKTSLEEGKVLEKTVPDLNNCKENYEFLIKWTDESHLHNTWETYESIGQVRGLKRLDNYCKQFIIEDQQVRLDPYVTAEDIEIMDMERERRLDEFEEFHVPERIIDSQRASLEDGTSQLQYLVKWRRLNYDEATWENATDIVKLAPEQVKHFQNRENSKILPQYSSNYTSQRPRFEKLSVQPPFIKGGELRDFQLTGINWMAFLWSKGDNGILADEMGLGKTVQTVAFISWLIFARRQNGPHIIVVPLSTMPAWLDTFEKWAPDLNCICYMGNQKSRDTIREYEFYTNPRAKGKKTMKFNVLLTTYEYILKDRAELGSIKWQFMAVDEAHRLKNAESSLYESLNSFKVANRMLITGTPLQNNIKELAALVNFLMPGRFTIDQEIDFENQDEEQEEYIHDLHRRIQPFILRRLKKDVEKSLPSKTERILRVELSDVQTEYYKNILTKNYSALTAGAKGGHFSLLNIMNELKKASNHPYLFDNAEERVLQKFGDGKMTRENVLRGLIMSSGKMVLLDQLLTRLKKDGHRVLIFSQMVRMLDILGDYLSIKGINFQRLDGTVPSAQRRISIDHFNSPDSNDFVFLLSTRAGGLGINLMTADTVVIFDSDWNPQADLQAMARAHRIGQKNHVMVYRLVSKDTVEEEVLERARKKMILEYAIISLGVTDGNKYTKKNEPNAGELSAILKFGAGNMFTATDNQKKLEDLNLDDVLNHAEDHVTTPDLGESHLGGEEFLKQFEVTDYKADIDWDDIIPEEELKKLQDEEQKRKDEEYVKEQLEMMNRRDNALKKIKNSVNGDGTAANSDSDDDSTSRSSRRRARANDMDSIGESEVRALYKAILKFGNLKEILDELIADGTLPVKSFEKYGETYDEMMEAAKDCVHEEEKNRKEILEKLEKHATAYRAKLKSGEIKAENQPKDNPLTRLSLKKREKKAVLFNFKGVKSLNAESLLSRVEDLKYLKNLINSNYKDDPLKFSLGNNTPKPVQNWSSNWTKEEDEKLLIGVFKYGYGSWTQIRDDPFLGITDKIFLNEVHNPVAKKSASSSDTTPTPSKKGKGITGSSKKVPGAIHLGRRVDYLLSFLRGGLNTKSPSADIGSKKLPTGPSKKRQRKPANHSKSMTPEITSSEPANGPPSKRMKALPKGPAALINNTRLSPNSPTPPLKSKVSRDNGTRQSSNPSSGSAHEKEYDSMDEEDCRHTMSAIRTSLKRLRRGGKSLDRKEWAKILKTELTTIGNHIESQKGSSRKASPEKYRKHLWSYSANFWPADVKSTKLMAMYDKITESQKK

Protein translocase subunit SecA (Escherichia coli (strain K12)), sequence (P10408 whole entry): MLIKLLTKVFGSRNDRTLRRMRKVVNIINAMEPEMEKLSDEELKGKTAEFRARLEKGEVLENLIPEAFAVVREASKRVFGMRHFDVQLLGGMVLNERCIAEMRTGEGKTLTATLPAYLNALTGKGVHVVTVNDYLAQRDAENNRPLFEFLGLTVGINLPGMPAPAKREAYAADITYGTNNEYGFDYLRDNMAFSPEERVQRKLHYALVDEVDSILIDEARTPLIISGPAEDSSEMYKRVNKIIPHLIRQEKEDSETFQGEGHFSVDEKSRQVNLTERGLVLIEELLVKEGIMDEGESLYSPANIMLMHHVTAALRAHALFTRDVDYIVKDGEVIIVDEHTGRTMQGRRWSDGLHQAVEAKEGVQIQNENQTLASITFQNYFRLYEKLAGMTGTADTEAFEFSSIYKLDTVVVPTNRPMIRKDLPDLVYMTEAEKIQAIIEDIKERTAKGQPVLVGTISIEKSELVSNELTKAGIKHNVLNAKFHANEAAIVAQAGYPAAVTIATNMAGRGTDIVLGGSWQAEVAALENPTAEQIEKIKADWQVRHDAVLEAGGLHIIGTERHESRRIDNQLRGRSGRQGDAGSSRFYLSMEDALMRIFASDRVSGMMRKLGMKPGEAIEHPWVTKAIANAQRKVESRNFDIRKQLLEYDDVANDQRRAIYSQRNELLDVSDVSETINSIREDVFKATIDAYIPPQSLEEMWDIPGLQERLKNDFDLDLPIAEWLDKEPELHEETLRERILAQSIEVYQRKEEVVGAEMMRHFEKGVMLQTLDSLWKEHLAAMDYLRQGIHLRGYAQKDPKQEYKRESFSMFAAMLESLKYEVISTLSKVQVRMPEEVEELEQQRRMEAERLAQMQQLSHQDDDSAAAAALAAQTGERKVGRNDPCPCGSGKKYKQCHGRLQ
Sialic acid-binding Ig-like lectin 9 (Homo sapiens), sequence (Q9Y336 whole entry): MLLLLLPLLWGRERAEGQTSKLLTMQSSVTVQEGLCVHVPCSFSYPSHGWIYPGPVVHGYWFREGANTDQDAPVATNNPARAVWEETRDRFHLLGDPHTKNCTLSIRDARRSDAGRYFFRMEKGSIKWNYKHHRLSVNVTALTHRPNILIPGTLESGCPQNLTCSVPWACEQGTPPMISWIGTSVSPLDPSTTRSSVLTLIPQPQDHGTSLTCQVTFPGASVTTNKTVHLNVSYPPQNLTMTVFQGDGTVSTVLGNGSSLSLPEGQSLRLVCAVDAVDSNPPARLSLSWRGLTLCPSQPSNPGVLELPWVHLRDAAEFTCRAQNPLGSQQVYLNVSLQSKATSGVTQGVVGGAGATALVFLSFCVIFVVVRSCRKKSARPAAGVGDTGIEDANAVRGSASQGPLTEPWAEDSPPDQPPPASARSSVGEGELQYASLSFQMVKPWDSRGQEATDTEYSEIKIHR

Take `c1cnc(NCc2noc3c2CN(CCN2CCCC2)CC3)nc1`: the Percent Effect in [1] was -1.82%; in assay [2], 8%; in assay [3] it was -2.08%; in assay [4], 10.5%; with Trypanosoma cruzi it was 3.48%; in assay [5] it was -47.5%. Also, the Percent Effect was 18.1% in assay [6]; -3.46% in the assay listed under Homo sapiens; 6.25% in [7]; 22.5% in assay [8]; -8.39% in assay [9].
With `CCc1nnc2n1CCN(C(=O)CN(C)Cc1ccccc1)C2`, the Percent Effect in [1] was -2.83%; in [2], 7.89%; in [3], -9.27%; in [4] it was 7.43%; in the assay with Trypanosoma cruzi, 5.88%; in assay [5], 2.16%. In addition, the Percent Effect in assay [6] is 4.32%; in the assay filed under Homo sapiens, -5.24%; in assay [7], 4.43%; in assay [8], 18.5%; in assay [9], -4.71%.
As for `Cc1cnn(CCNCC(=O)NCCOc2ccccc2)c1`, the Percent Effect in assay [1] is 0.828%; in assay [2], 21.1%; in [3], 4.84%; in assay [4], -1.9%; in the assay on Trypanosoma cruzi, -5.88%; in assay [5], 0.719%. Besides, the Percent Effect in assay [6] is 6.85%; in the assay filed under Homo sapiens, 25.5%; in [7] it was 4.43%; in assay [8], -6.17%; in assay [9] it was -8.28%.
In the case of `COCc1nc2n(n1)CCCC2Nc1nc(C2CC2)ns1` (stereo unspecified), the Percent Effect in assay [1] is -2.6%; in assay [2], 5.33%; in assay [3], -1.82%; in [4] it was 23.5%; in the assay on Trypanosoma cruzi, 2.82%; in assay [5] it was 16.1%. For the same compound, the Percent Effect was 13.6% in assay [6]; -2.26% in the assay filed under Homo sapiens; 4.92% in assay [7]; 13.6% in assay [8]; -5.92% in assay [9].
With `Cc1ccc(C2CCCCCN2Cc2cn(C)nc2C)s1` (stereo unspecified), the Percent Effect in assay [1] was -9.52%; in assay [2] it was 18.2%; in assay [3], 0.0483%; in assay [4], -1.66%; with Trypanosoma cruzi it was 1.48%; in assay [5], -4.52%. Further, the Percent Effect is 9.92% in assay [6]; -5.04% in the assay filed under Homo sapiens; 0% in assay [7]; 14.1% in [8]; -7.58% in assay [9].
In the case of `CCn1nc(CC(C)C)cc1C(=O)N1C[C@H](O)[C@@H](N2CCCCC2)C1`, the Percent Effect is -3.95% in assay [1]; 16% in assay [2]; -4.12% in assay [3]; 15.8% in assay [4]; 6.33% in the assay with Trypanosoma cruzi; 4.69% in assay [5]. Moreover, the Percent Effect is 12.6% in assay [6]; -6.25% in the assay filed under Homo sapiens; 2.73% in assay [7]; 13.6% in assay [8]; -6.08% in assay [9].
As to `CC(=O)N1CCCCC1c1cc(C(=O)N2CCOCC2)[nH]n1` (stereo unspecified), the Percent Effect in assay [1] is -1.41%; in [2] it was 14.9%; in assay [3] it was 11%; in assay [4], -1.29%; in the assay with Trypanosoma cruzi it was -1.38%; in assay [5], -0.232%. Besides, the Percent Effect in assay [6] is 6.86%; in the assay filed under Homo sapiens, 2.98%; in [7], 5.38%; in [8], 14.3%; in assay [9], -10.1%.
On to `CCN1CCN(Cc2coc(-c3cccc(F)c3)n2)CC1`, for which the Percent Effect in [1] was -2.72%; in assay [2], 18.2%; in assay [3], -12.3%; in assay [4], -3.56%; in the assay on Trypanosoma cruzi, 5.06%; in [5], -0.356%. The Percent Effect in [6] was 16.6%; in the assay listed under Homo sapiens it was -3.8%; in assay [7], 9.71%; in [8], 12.2%; in [9], -12%.
Regarding `CCN1CCCC(CNC(=O)C2(c3cccc(Cl)c3)CC2)C1` (stereo unspecified), the Percent Effect in [1] was -4.26%; in [2] it was 6.33%; in assay [3] it was 0.975%; in [4], 3.63%; in the assay on Trypanosoma cruzi, -5.85%; in [5], -2.8%. For the same compound, the Percent Effect in assay [6] is 14.6%; in the assay listed under Homo sapiens it was 8.9%; in [7], 7.29%; in [8] it was 15.2%; in assay [9] it was -13.8%.
As for `NC(=O)COc1cccc(C(=O)N2CCCC(n3cccn3)C2)c1` (stereo unspecified), the Percent Effect is -3.05% in [1]; 13.5% in [2]; -1.18% in [3]; 4.63% in assay [4]; 8.45% in the assay with Trypanosoma cruzi; 1.29% in assay [5]. In addition, the Percent Effect in assay [6] was 16%; in the assay listed under Homo sapiens, 4.13%; in assay [7] it was 4.95%; in assay [8], 28.1%; in [9], -6.2%.
For the compound `CCCc1noc(CCC(=O)NC(C)c2nnc3n2CCCCC3)n1` (stereo unspecified), the Percent Effect in assay [1] was -0.578%; in assay [2], 8.11%; in assay [3], -6.02%; in [4] it was 5.58%; in the assay on Trypanosoma cruzi, -2.64%; in assay [5], 5.21%. Moreover, the Percent Effect in assay [6] was 19.5%; in the assay listed under Homo sapiens, 3.01%; in [7], 3.23%; in assay [8] it was 8.64%; in assay [9], -5.75%.
